Publication PMC10726135, “HNF4α isoforms regulate the circadian balance between carbohydrate and lipid metabolism in the liver”
Over roughly 18,000 sequences, “log2 normalized intensity” has its median near 0.36; the highest 2% begin near 7.3. Many of the other results were omitted from the sample, so the highest values are more common in it than they were.

These sequences were tested against T1, HNF4alpha8 (COS-7 nuclear extract) (Homo sapiens, UniProt P41235-5 1-452) (assay: protein-binding microarray; COS-7 nuclear extract on double-stranded Agilent 4x180k PBM; binding buffer, salt, pH and temperature not given in the material; high values mean tight binding). Conditions: chain copies: 2; label: 3' end of strand 1 on the slide; dsDNA, one strand shown.
T1 sequence: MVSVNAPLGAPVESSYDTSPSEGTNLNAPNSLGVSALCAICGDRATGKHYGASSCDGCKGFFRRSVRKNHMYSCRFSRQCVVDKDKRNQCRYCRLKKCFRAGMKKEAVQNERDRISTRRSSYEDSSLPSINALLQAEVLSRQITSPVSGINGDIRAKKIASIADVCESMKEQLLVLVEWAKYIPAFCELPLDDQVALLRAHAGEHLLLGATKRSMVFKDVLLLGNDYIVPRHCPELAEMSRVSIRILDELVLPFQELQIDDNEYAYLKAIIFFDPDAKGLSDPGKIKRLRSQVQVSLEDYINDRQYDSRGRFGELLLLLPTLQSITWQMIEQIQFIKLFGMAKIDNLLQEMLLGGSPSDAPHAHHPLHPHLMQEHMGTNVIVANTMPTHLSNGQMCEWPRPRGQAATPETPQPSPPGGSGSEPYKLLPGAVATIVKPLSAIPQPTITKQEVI
How it was run: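 Nuclear extracts from COS-7 cells expressing a transiently transfected human HNF4α isoform were put on a custom Agilent SurePrint G3 4x180k array carrying ~44,000 double-stranded ~60-nt test sequences in quadruplicate. Imaging used an Agilent G2565CA scanner at 2-µm resolution. Binding signal is the background-corrected, normalized gProcessedSignal from Agilent software.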

Sequence | binding signal
TGCATGCAAAAAGGCTGACCTTTGACTCTCGCCTAGGGAGATTAGAGTATCGGTCGA | 8.15 log2 normalized intensity
CAGTCACAGCAGTGGACTTTGACCTTGGCAGCCTAGGGAGATTAGAGTATCGGTCGA | 9.69 log2 normalized intensity
GTGGTCCTAAAATTGACCTTTGATCACTCAGCCTAGGGAGATTAGAGTATCGGTCGA | 10.2 log2 normalized intensity
GGCAGATATGAAAGAGCCATGGACTGCTGAGCCTAGGGAGATTAGAGTATCGGTCGA | -0.289 log2 normalized intensity
AGATAGGACAGTGGTCTTTATGACTTGGGTGCCTAGGGAGATTAGAGTATCGGTCGA | 1.4 log2 normalized intensity
CCTCAGTGTGGGACTTTGGTCTGCTGAGTCGCCTAGGGAGATTAGAGTATCGGTCGA | 3.95 log2 normalized intensity
GGTTGTAAAATGAGGTCAGCATGGTGGGAGGCCTAGGGAGATTAGAGTATCGGTCGA | 1.04 log2 normalized intensity
AGAAGGAAAAGGCCTGACCTTTGCCCTCTGGCCTAGGGAGATTAGAGTATCGGTCGA | 10.4 log2 normalized intensity
GGATGCCCTTTGACCTCTGCTTCCTGCTACGCCTAGGGAGATTAGAGTATCGGTCGA | 6.5 log2 normalized intensity
AGGATGTGTGCTCGAGGTGGACTTTCCCCCGCCTAGGGAGATTAGAGTATCGGTCGA | 6.75 log2 normalized intensity
GTGACCTTTGACCTCTGGCCTTTGCAGTTAGCCTAGGGAGATTAGAGTATCGGTCGA | 8.79 log2 normalized intensity
CCATGACCTTTGTACTAATGATTTGTAAATGCCTAGGGAGATTAGAGTATCGGTCGA | 6.03 log2 normalized intensity
TTCCAGGCTTGTACCTTGACCTTCTCTGTTGCCTAGGGAGATTAGAGTATCGGTCGA | 6.19 log2 normalized intensity
GGTTGGCACGCTTAGGGAACAAAGGTCAGTGCCTAGGGAGATTAGAGTATCGGTCGA | 7.22 log2 normalized intensity
CCAAAGTCCAAAGTCCAGTCTTATCTGAGAGCCTAGGGAGATTAGAGTATCGGTCGA | 7.93 log2 normalized intensity
ATATGAAAGAGCCATGGACTGCTGACCTTTGCCTAGGGAGATTAGAGTATCGGTCGA | 7.13 log2 normalized intensity
GTGAACCTTTGTCCCGTTATGGCACCAAGAGCCTAGGGAGATTAGAGTATCGGTCGA | 1.55 log2 normalized intensity
CACTCTGGTGCCCTCTGAGTGTTTGACCTTGCCTAGGGAGATTAGAGTATCGGTCGA | 5.61 log2 normalized intensity
TTTCATTCCACTGACTTGCAACCTTTGCCCGCCTAGGGAGATTAGAGTATCGGTCGA | 7.51 log2 normalized intensity
ATGAACTTTGACCCACCTACATTGATATTCGCCTAGGGAGATTAGAGTATCGGTCGA | 5.5 log2 normalized intensity
TCAGGTGTTGCTCTCTTGCCATTCGTGGATGCCTAGGGAGATTAGAGTATCGGTCGA | 0.994 log2 normalized intensity
AAGTGACCCTGGTCTTTGCCCTTTCCTAGAGCCTAGGGAGATTAGAGTATCGGTCGA | 3.98 log2 normalized intensity
AAGACAGGGGCTATTTCTGACCTTTGCACCGCCTAGGGAGATTAGAGTATCGGTCGA | 10.2 log2 normalized intensity
AAAGTCCAACACAGAAGCCTTTTGTTCTTTGCCTAGGGAGATTAGAGTATCGGTCGA | 2.15 log2 normalized intensity

Sequence | binding signal
CTATGGAACATGGACTTTGAACCTCTCTTCGCCTAGGGAGATTAGAGTATCGGTCGA | 9.09 log2 normalized intensity
AAGGGAGAAAGACATGTTTCTAACTGCCCGGCCTAGGGAGATTAGAGTATCGGTCGA | 0.0984 log2 normalized intensity
TCCTCTTCCCTACCCCCTGGGAGTAACCTGGCCTAGGGAGATTAGAGTATCGGTCGA | 3.13 log2 normalized intensity
ATATCTGCCTCAGTAGTAGTGAAAAATGAAGCCTAGGGAGATTAGAGTATCGGTCGA | 0.637 log2 normalized intensity
TTGGACTTTGTACATTCCAAATACGATAATGCCTAGGGAGATTAGAGTATCGGTCGA | 5.9 log2 normalized intensity
GGCAGGGCCAGATAAAGCAGGTTGTACCTTGCCTAGGGAGATTAGAGTATCGGTCGA | 3.15 log2 normalized intensity
AGGCCCTCGGCATCATGCCCTTTGGCCCCCGCCTAGGGAGATTAGAGTATCGGTCGA | 7.71 log2 normalized intensity
GAATTTTGGACAAGGTAACCCCCAACATTCGCCTAGGGAGATTAGAGTATCGGTCGA | 3.79 log2 normalized intensity
ATAAGGGGCAGCAAACCTACCTGAACTTTGGCCTAGGGAGATTAGAGTATCGGTCGA | 3.58 log2 normalized intensity
TTTGTGATTACATTGAGTCCACTGAGATCAGCCTAGGGAGATTAGAGTATCGGTCGA | 1.91 log2 normalized intensity
GTGTTGACCTCTGGACCTCATCTTCCTCCCGCCTAGGGAGATTAGAGTATCGGTCGA | 5.2 log2 normalized intensity
CTTTGACCCTGTTTTGTAAACTCCCTTTGAGCCTAGGGAGATTAGAGTATCGGTCGA | 2.04 log2 normalized intensity
TCTACTCCCTGTTCTTACACCTGCTCCCCTGCCTAGGGAGATTAGAGTATCGGTCGA | 2.97 log2 normalized intensity
TTATCAGGACTTTGTGATTACATTGAGTCCGCCTAGGGAGATTAGAGTATCGGTCGA | 1.97 log2 normalized intensity
CCCCTTCTGTTTCCAGAAATCTGACCTCTGGCCTAGGGAGATTAGAGTATCGGTCGA | 5.06 log2 normalized intensity
TTATGTACTTAGTGTTTTATGTGTATTTACGCCTAGGGAGATTAGAGTATCGGTCGA | 2.09 log2 normalized intensity
CATGTGGTCCTAAGACTAACCTTTGACCATGCCTAGGGAGATTAGAGTATCGGTCGA | 8.37 log2 normalized intensity
GATTGACTCAGGCATTCTGACCTTTGTCTCGCCTAGGGAGATTAGAGTATCGGTCGA | 7.94 log2 normalized intensity
ATTGGCCCTTTGACCTTTAATCAAGGGCTGGCCTAGGGAGATTAGAGTATCGGTCGA | 5.91 log2 normalized intensity
TCATTGATGAGTGACCTTTGACCTCAGAGAGCCTAGGGAGATTAGAGTATCGGTCGA | 10.5 log2 normalized intensity
AAAAAGTCCCTGGTCCCATAGGAAAGTGAGGCCTAGGGAGATTAGAGTATCGGTCGA | -0.813 log2 normalized intensity
CTAAGCAGCGAAGCTGTGTCAGGCATTGTAGCCTAGGGAGATTAGAGTATCGGTCGA | -0.633 log2 normalized intensity
GAATGCAACCACACCAACATGGACTTTGTCGCCTAGGGAGATTAGAGTATCGGTCGA | 6.59 log2 normalized intensity
AGTTTTGCAACATACTGAAAAAGGGTTGTGGCCTAGGGAGATTAGAGTATCGGTCGA | 1.23 log2 normalized intensity
